Screening data: PubChem, National Center for Advancing Translational Sciences (NCATS)
IL-1B inflam inh – qHTS for Inhibitors of Inflammasome Signaling: IL-1-beta AlphaLISA Primary Screen. THP-1 LPS/ATP IL-1B secretion, AlphaLISA, 16 h; hits give low values. activity change, % at 57.5 µM. 360,000 compounds, 4.7% hits; in the data active means activity change below about -50%; inconclusive means mostly about -30% to -49%
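THP-1 cells pretreated 1 hr with compounds (up to 57.5 uM final), then stimulated with LPS (250 ng/mL final) plus ATP (1.25 mM final); secreted IL-1B measured by AlphaLISA after 16 hr, decreased signal indicating inhibition.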
TDP1 cell CPT – qHTS for Inhibitors of human tyrosyl-DNA phosphodiesterase 1 (TDP1): qHTS in cells in presence of CPT; chicken DT40 Tdp1-/-;hTDP1 cells + 20 nM CPT, ATP luminescence, 48 h; Potency, µM (highest dose often 46.2 µM), inactives show at the top dose activity change, negative = growth inhibition, most hits filed as inhibitors; 420,000 compounds, 12% hits; further: potency means the concentration at half of the fitted maximal effect; nearly all actives have a fitted effect of over 55% in size
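Chicken DT40 Tdp1-/- cells complemented with human TDP1, 400 cells/well, exposed to compounds plus 20 nM camptothecin for at least 48 h at 37 C; viability read as ATP content by CellTiter-Glo luminescence.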
RORg inh – qHTS for inhibitors of ROR gamma transcriptional activity; Nuclear receptor ROR-gamma (Mus musculus), P51450; Drosophila S2 Gal4-RORgamma UAS-luciferase reporter, 20 h; Potency, µM (series often up to 53.6 µM), for inactives: top-dose activity change, negative = inhibition, actives largely listed as inhibitors; 310,000 compounds, 5.4% hits; AID 2551, 2010; further: potency means the concentration at half of the fitted maximal effect; nearly all actives have a fitted effect of over 60% in size
Target sequence (P51450 whole entry, looked up, the tested form may be a part): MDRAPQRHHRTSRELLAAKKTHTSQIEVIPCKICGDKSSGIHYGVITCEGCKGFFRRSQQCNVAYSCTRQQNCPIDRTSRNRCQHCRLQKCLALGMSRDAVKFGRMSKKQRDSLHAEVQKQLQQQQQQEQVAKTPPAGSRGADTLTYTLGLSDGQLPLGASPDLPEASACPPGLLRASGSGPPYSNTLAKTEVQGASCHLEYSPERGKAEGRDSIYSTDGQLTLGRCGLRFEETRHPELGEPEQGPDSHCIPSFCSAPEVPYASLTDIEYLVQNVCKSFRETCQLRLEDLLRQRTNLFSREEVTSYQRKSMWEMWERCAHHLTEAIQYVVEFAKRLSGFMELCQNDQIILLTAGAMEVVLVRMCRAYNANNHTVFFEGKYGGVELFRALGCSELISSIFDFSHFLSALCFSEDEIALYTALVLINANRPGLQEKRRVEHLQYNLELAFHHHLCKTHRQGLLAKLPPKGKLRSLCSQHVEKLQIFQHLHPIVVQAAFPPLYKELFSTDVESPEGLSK
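Luminescence from a UAS-regulated Photinus luciferase reporter in stably transfected Drosophila Schneider cells is measured; decreased signal marks ROR gamma inhibition. Fusion expression is induced by 700 uM copper sulfate for 20 hr.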
Gal4-VP16 FLuc – VP16 counterscreen qHTS for inhibitors of ROR gamma transcriptional activity; Drosophila S2 Gal4-VP16 UAS-luciferase, luminescence, 20 h; Potency, µM (doses to about 53.6 µM), for inactives: top-dose activity, negative = inhibition, usual class: inhibitors; 310,000 compounds, 3.5% hits; AID 2546, 2010;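 further: Gal4-VP16 expression switched on by copper sulfate through the metallothionein promoter; potency means the concentration at half of the fitted maximal effect; nearly all actives have a fitted effect of over 50% in size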
TDP1 cell noCPT – qHTS for Inhibitors of human tyrosyl-DNA phosphodiesterase 1 (TDP1): qHTS in cells in absence of CPT. 420,000 compounds, 15% hits. AID 686978, 2013. Potency, µM (highest dose often 46.2 µM), without a hit: top-dose activity change, negative = growth inhibition, usual class: inhibitors. DT40 Tdp1-/- hTDP1 cells, no CPT, ATP luminescence, 48 h; further: potency means the concentration at half of the fitted maximal effect; nearly all actives have a fitted effect of over 55% in size
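Camptothecin absent (DMSO only). Human TDP1-complemented DT40 knockout cells, 400 cells/well, 37 °C for minimum 48 hr; ATP measured via CellTiter-Glo, 30 min dark incubation, luminescence.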
LDHA inh – qHTS assay for inhibitors of human lactate dehydrogenase; activity change, % (values are at about 110 or 230 µM); AID 1347041, 2019; 480,000 compounds, 0.15% hits; purified LDHA, NADH/diaphorase-resazurin fluorescence; hits give low values; in the data active means activity change below about -30%; inconclusive means mostly about -25% to -30%;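 further: plate controls were DMSO wells for no effect and wells without enzyme for full effect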
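Enzyme activity of human lactate dehydrogenase 5 (2 nM; 0.06 mM NADH, 0.2 mM pyruvate, 5 min, RT) is measured via a resazurin/diaphorase fluorescence readout of residual NADH.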
The depositor's hits bear a star; ! = not confirmed by another sample. Sampled rows, rich in hits. Any-hit rate of the full collection: about 18%. Unless noted, the call rests on the fitted dose curve; in most records, active means well fitted curve in the direction sought with a large enough effect; inconclusive means small, poorly fitted or top-dose-only effect, or another doubt; inactive means no such curve, though single readings can be large; an effect the other way counts as inactive or inconclusive. Unless noted, on the % scale 0 is the no-effect control and ±100 the full control effect.

For O=c1c2ccccc2[nH]c(=S)n1Cc1ccccc1 the results were IL-1B inflam inh 15, TDP1 cell CPT 2%, RORg inh 4µM*, Gal4-VP16 FLuc 5µM*, TDP1 cell noCPT 5% and LDHA inh 1.
CC(C)C(C)NC(=O)CSc1nc2scc(-c3ccco3)c2c(=O)n1-c1ccccc1 (configuration not stated) was read as IL-1B inflam inh -21, TDP1 cell CPT inconclusive, RORg inh inconclusive, Gal4-VP16 FLuc 14µM*, TDP1 cell noCPT inconclusive and LDHA inh -13.
Screening Cc1cccc(CN2CCC(C(=O)Nc3cccc(-c4cccc(F)c4)c3)CC2)n1 returned IL-1B inflam inh inconclusive, TDP1 cell CPT 8.2µM*, RORg inh 7.1µM*, Gal4-VP16 FLuc inconclusive, TDP1 cell noCPT 2.9µM* and LDHA inh -8.
For O=C1CN(C(=O)Cn2ncc(Cl)c(Cl)c2=O)c2ccccc2N1 the results were IL-1B inflam inh -106*, TDP1 cell CPT 7.3µM*, RORg inh 11µM*, Gal4-VP16 FLuc inconclusive, TDP1 cell noCPT 8.2µM* and LDHA inh 4.
Cc1cccc(C(=O)N/N=C/c2ccccc2C)c1 was read as LDHA inh -1.
Screening C=CCOC(=O)C1=C[C@H](c2ccc(C(F)(F)F)cc2)[C@@H](CCCO)[C@H](OCC)O1 returned IL-1B inflam inh 19, TDP1 cell CPT 23µM*, RORg inh inconclusive, Gal4-VP16 FLuc inconclusive, TDP1 cell noCPT inconclusive and LDHA inh -1.
For CCc1nc2ccc(C(=O)NCCOc3ccc(OC)cc3)cn2c1N(CCN(C)C)CC1CC1 the results were IL-1B inflam inh inconclusive, TDP1 cell CPT inconclusive, TDP1 cell noCPT inconclusive and LDHA inh -5.
For Cc1cc(/C=N/NC(=O)C(=O)N2CCCC2)c(C)n1-c1cccc(Br)c1 the results were IL-1B inflam inh -4, TDP1 cell CPT inconclusive, RORg inh 2%, Gal4-VP16 FLuc -8%, TDP1 cell noCPT inconclusive and LDHA inh 2.
`COc1ccc(Cl)cc1NC(=O)c1cccc([N+](=O)[O-])c1O` gave IL-1B inflam inh -1, TDP1 cell CPT 12µM*, TDP1 cell noCPT 8.2µM* and LDHA inh -1.
CCC(C)Sc1cccc(-c2nc3cc(C)ccn3c2NC2CCCCC2)c1 (configuration not stated) was read as IL-1B inflam inh -82*!, TDP1 cell CPT 16µM*, TDP1 cell noCPT 15µM* and LDHA inh 2.
`CN(Cc1ccc(C(N)=O)cc1)C(=O)c1cc2ccccc2[nH]1` gave LDHA inh 4.
Screening O=C(Nc1ccccc1)N1CCN(c2cc(=O)n3nc(-c4ccco4)sc3n2)CC1 returned LDHA inh -14.
`O=C(c1cc2c(s1)CCC2)N1CCN(c2ncccn2)CC1` gave LDHA inh 4.
`Cc1ccc(-n2c(SCC(=O)NC(N)=O)nnc2N2CCCCC2)cc1` gave LDHA inh 0.
Screening O=C1CSC(=S)N1N=Cc1ccc(Cl)cc1Cl returned IL-1B inflam inh 10, TDP1 cell CPT inconclusive, TDP1 cell noCPT 21µM* and LDHA inh 8.
